In PubChem BioAssay (EPA / NIEHS):
Inconclusive results are not listed. Activity calls are given as the source filed them. The calls were made as follows, unless noted: active = hit-call score of the fitted dose curve at least 0.9, where 1 is the maximum; inactive = score below 0.9.

Assays:
[1] = ACEA_ER_80hr: ACEA Biosciences xCELLigence Real-Time Cell Analysis on Estrogen Receptor Agonism for Proliferation (AID 2282667; active = hit-call score of the fitted dose curve at least 0.9, where 1 is the maximum); details: T47D proliferation, impedance (xCELLigence), 80 h
Procedure, shortened: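 Impedance readout (RT-CES) of T47D proliferation at 80 h post-dose; gain of signal vs DMSO baseline. Compounds: 8 conc, 1:4 serial, top 100 uM final, ≤0.5% DMSO; biological duplicate.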

[2] = ATG_CRE_CIS: Attagene CIS-FACTORIAL HepG2 Assay for human cAMP Responsive Element (CRE) binding protein 3 (AID 2282926); details: HepG2 CRE cis-reporter, Attagene multiplexed mRNA; actives raise or lower the signal
Procedure, shortened: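 Readout: fluorescently labelled reporter transcripts resolved by capillary electrophoresis after RT-PCR, taken 24 h post-dosing in transfected HepG2. Endogenous transcription factor activity drives each cis-element reporter; gain or loss of signal fitted relative to DMSO control.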

[3] = target: CCAAT/enhancer-binding protein beta (Homo sapiens) (UniProt P17676); assay: ATG_C_EBP_CIS: Attagene CIS-FACTORIAL HepG2 Assay for human CCAAT/Enhancer Binding Protein (C/EBP) beta (AID 2282927); details: HepG2 Attagene cis-factorial transcription factor reporter; actives raise or lower the signal
Chain of CCAAT/enhancer-binding protein beta (Homo sapiens) (P17676 whole entry, looked up): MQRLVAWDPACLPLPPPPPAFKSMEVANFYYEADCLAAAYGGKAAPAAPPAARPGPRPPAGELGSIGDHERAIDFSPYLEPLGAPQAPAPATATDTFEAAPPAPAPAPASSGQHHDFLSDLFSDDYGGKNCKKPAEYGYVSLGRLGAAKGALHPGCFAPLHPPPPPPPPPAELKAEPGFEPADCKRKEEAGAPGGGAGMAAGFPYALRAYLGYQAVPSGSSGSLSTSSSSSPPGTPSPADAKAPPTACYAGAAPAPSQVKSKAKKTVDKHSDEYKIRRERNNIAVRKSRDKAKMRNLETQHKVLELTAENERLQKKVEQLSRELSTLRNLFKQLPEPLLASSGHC
Procedure, shortened: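 HepG2, transient MRTU transfection, 24 h treatment. RT-PCR plus CE fluorescence; DMSO negative control, bidirectional fit.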

[4] = ATG_CMV_CIS: Attagene CIS-FACTORIAL HepG2 Assay for human CMV (Internal Marker) (AID 2282928); details: HepG2 CMV promoter reporter, transcription factor profiling; actives raise or lower the signal;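 also: endpoint acts as a background internal control marker rather than a target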
Procedure, shortened: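 24 h chemical treatment, HepG2 with transient multi-reporter transfection; RNA → oligo(dT) RT → PCR → 6-FAM extension → HpaI digest → CE fluorescence. Bidirectional fit, DMSO negative control.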

[5] = target: Aryl hydrocarbon receptor (Homo sapiens) (UniProt P35869); assay: ATG_Ahr_CIS: Attagene CIS-FACTORIAL HepG2 Assay for human Aryl Hydrocarbon Receptor (Ahr) (AID 2282930); details: HepG2 AhR cis-factorial reporter transcription; actives raise or lower the signal
Chain of Aryl hydrocarbon receptor (Homo sapiens) (P35869 whole entry, looked up): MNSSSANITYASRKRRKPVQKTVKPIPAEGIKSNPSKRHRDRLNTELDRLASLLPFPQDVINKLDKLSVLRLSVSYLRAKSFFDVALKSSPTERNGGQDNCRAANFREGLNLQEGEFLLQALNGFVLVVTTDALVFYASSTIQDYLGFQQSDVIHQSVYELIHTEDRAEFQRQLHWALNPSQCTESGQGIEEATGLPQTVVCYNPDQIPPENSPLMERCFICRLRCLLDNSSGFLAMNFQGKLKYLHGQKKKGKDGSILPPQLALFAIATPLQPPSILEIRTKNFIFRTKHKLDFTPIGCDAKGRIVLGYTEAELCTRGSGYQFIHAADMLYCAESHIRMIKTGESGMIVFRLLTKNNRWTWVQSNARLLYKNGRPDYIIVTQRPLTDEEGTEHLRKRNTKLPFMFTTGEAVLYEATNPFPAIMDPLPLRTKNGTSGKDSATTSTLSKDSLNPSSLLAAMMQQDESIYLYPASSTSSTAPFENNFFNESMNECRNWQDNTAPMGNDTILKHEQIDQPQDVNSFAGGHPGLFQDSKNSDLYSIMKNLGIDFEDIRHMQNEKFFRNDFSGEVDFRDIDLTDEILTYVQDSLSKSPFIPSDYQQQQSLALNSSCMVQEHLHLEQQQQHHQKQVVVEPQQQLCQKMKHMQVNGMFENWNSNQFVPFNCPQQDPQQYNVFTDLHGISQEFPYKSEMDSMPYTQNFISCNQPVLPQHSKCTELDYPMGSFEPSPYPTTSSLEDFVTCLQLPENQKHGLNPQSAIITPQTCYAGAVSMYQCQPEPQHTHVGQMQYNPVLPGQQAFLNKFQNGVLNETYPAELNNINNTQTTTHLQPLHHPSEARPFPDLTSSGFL
Procedure, shortened: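 Endogenous factor activity is tracked through cis-promoter reporter units transfected into HepG2 cells. Transcript levels at 24 h are read by fluorescent RT-PCR and capillary electrophoresis, with activity in either direction scored relative to DMSO.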

[6] = ATG_AP_1_CIS: Attagene CIS-FACTORIAL HepG2 Assay for human Activator Protein 1 (AP-1) (AID 2282931); details: HepG2 Attagene cis-factorial AP-1 reporter mRNA; actives raise or lower the signal
Procedure, shortened: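 After 24 h incubation with test chemical, RNA from transfected HepG2 cells was reverse-transcribed, amplified, fluorescently labelled and digested before capillary electrophoresis. Reporters were driven by cis-regulatory promoters; activity fitted bidirectionally versus DMSO.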

[7] = ATG_AP_2_CIS: Attagene CIS-FACTORIAL HepG2 Assay for human Activator Protein 2 (AP-2) (AID 2282932); details: HepG2 AP-2 cis-reporter, Attagene transcription factor profiling; actives raise or lower the signal
Procedure, shortened: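 Liver-derived HepG2 line, cis-reporter system measuring endogenous factors; 24 h dosing; reporter mRNA detected by fluorescent RT-PCR and capillary electrophoresis.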

[8] = target: Retinoic acid receptor alpha (Homo sapiens) (UniProt P10276); assay: ATG_DR5_RAR_CIS: Attagene CIS-FACTORIAL HepG2 Assay for human Retinoic Acid Receptor Alpha (RARE), DR5 submotif (AID 2282934); details: HepG2 Attagene cis-factorial RARE DR5 reporter, mRNA; actives raise or lower the signal;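 as to AC50: reporter responds to endogenous RAR alpha beta and gamma in HepG2 not RARA alone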
Chain of Retinoic acid receptor alpha (Homo sapiens) (P10276 whole entry, looked up): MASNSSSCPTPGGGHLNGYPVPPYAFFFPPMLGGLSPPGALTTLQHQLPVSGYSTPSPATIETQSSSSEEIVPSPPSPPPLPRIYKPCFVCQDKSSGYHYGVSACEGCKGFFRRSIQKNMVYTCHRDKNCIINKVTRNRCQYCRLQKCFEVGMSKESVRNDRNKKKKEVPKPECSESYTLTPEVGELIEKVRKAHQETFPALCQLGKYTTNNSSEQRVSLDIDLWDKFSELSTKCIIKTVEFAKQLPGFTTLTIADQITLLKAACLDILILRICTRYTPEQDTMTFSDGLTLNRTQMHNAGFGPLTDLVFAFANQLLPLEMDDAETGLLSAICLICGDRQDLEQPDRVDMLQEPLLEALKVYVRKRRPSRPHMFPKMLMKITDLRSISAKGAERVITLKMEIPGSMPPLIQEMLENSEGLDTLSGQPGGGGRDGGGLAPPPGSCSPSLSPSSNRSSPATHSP
Procedure, shortened: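 After 24 h of chemical exposure, transiently transfected HepG2 cells were lysed for total RNA; the DR5-regulated reporter transcript was quantified via RT-PCR and capillary electrophoresis, with activity fitted bidirectionally against DMSO.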

[9] = target: Transcription factor E2F1 (Homo sapiens) (UniProt Q01094); assay: ATG_E2F_CIS: Attagene CIS-FACTORIAL HepG2 Assay for human E2F Transcription Factor 1 (AID 2282935); details: HepG2 Attagene cis-reporter, E2F reporter RNA transcripts; actives raise or lower the signal
Chain of Transcription factor E2F1 (Homo sapiens) (Q01094 whole entry, looked up): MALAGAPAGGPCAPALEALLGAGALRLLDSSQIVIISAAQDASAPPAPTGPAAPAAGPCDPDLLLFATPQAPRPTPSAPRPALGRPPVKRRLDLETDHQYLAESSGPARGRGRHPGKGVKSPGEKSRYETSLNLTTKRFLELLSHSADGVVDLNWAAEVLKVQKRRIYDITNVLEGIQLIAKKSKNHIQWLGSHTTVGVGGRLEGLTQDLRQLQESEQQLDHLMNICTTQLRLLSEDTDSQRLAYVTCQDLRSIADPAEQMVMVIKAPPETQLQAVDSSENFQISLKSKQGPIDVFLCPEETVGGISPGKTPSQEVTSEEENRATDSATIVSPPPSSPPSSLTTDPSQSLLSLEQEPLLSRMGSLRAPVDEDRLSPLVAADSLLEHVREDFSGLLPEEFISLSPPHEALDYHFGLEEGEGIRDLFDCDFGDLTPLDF
Procedure, shortened: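 Liver-derived HepG2 cells expressing transfected promoter-driven reporter units received test chemical for 24 hours. Signal gains or losses were fitted bidirectionally against DMSO.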

[10] = ATG_E_Box_CIS: Attagene CIS-FACTORIAL HepG2 Assay for human Enhancer Box (E-box) (AID 2282936); details: HepG2 E-box cis-reporter transcription, actives raise or lower the signal
Procedure, shortened: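 In this cell-based setup, HepG2 cells bearing transfected promoter-driven reporter units were exposed to chemicals for 24 h; reporter transcripts were amplified, 6-FAM-labelled, cut with HpaI and sized by capillary electrophoresis.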

[11] = ATG_M_61_CIS: Attagene CIS-FACTORIAL HepG2 Assay for M61 Transcription Factor (Internal Marker) (AID 2282937); details: HepG2 Attagene CIS-FACTORIAL M61 internal marker reporter; actives raise or lower the signal
Procedure, shortened: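 Using transiently transfected HepG2 liver cells, reporter transcript levels were assessed 24 h post-dosing by RT-PCR and capillary electrophoresis. Changes in either direction were fitted relative to DMSO controls.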

[12] = ATG_EGR_CIS: Attagene CIS-FACTORIAL HepG2 Assay for human Early Growth Response 1 (EGR1) (AID 2282938); details: HepG2 Attagene CIS-FACTORIAL EGR reporter mRNA; actives raise or lower the signal
Procedure, shortened: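 Fluorescent capillary-electrophoresis signal of reporter cDNA fragments serves as read-out. HepG2 cells bear transiently transfected cis-promoter reporter units and are exposed 24 h; gain- or loss-of-signal is fitted against DMSO.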

[13] = ATG_M_19_CIS: Attagene CIS-FACTORIAL HepG2 Assay for M19 Transcription Factor (Internal Marker) (AID 2282939); details: HepG2 Attagene CIS-FACTORIAL M19 internal marker reporter; actives raise or lower the signal
Procedure, shortened: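 Chemical-treated HepG2 (24 h) with MRTU constructs; reporter transcripts detected by fluorescent RT-PCR fragment analysis on capillary electrophoresis. Internal background marker, DMSO as baseline.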

[14] = ATG_ERE_CIS: Attagene CIS-FACTORIAL HepG2 Assay for Estrogen Response Element (ERE) (AID 2282940); details: HepG2 ERE cis-reporter, Attagene RNA transcript; actives raise or lower the signal
Procedure, shortened: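 Human liver cells (HepG2) bearing transiently transfected, promoter-regulated reporter units were exposed 24 h. Reporter mRNA induction was detected by capillary electrophoresis of labelled RT-PCR products and fitted bidirectionally to DMSO.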

[15] = ATG_Ets_CIS: Attagene CIS-FACTORIAL HepG2 Assay for human Erythroblast Transformation Specific (ETS) (AID 2282941); details: HepG2 ETS cis-reporter transcription, actives raise or lower the signal
Procedure, shortened: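 Cis-regulated reporter mRNA induction in HepG2 (transient transfection), 24 h exposure, RT-PCR plus capillary electrophoresis detection; DMSO serves as negative control and baseline.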

[16] = target: Hepatocyte nuclear factor 3-beta (Homo sapiens) (UniProt Q9Y261); assay: ATG_FoxA2_CIS: Attagene CIS-FACTORIAL HepG2 Assay for human Forkhead box A2 (FOXA2) (AID 2282942); details: HepG2 cis-reporter transcription factor activity, 24 h; actives raise or lower the signal
Chain of Hepatocyte nuclear factor 3-beta (Homo sapiens) (Q9Y261 whole entry, looked up, the tested form may be a part): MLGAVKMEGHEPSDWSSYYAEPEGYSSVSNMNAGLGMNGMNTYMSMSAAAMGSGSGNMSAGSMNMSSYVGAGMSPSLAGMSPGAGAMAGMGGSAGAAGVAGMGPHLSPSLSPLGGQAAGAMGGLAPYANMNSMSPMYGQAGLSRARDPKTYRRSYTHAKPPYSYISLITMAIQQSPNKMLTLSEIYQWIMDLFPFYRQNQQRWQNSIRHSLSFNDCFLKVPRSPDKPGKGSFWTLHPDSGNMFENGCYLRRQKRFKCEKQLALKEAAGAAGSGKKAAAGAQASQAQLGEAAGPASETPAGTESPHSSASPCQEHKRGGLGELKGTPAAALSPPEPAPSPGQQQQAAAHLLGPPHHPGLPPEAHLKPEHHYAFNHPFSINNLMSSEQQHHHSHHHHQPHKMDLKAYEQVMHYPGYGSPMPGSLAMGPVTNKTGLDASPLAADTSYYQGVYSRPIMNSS
Procedure, shortened: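 Fluorescence signal of reporter cDNA fragments, separated by capillary electrophoresis, reflects endogenous transcription factor activity in transfected HepG2 after 24 h. Both increases and decreases fitted against DMSO.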

[17] = ATG_FoxO_CIS: Attagene CIS-FACTORIAL HepG2 Assay for human Forkhead box O (FoxO) (AID 2282943); details: HepG2 Attagene cis-reporter, FoxO element, mRNA; actives raise or lower the signal
Procedure, shortened: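 Transfected HepG2 reporter cells exposed to test chemical for 24 h; reporter RNA measured by reverse transcription, PCR and fluorescent capillary electrophoresis; curves fitted for increases and decreases against DMSO.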

[18] = ATG_GATA_CIS: Attagene CIS-FACTORIAL HepG2 Assay for human GATA Binding Protein (AID 2282944); details: HepG2 GATA cis-element reporter, Attagene multiplex mRNA; actives raise or lower the signal
Procedure, shortened: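 Transfected cis-reporter HepG2 cells were treated with chemicals for 24 hours. Total RNA was then converted to cDNA, amplified with reporter-specific primers and analysed by fluorescent capillary electrophoresis, using DMSO-treated wells as baseline.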

[19] = ATG_DR4_LXR_CIS: Attagene CIS-FACTORIAL HepG2 Assay for human Liver X Receptor (LXR), DR4 submotif (AID 2282929); details: HepG2 Attagene DR4 cis-reporter, mRNA transcription; actives raise or lower the signal
Procedure, shortened: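 After transient transfection with multiplexed cis-promoter reporter units, HepG2 cells received test chemicals for 24 h. Reporter mRNA induction, detected by fluorescence after RT-PCR and capillary electrophoresis, was scored relative to DMSO.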

[20] = ATG_BRE_CIS: Attagene CIS-FACTORIAL HepG2 Assay for human Bone Morphogenetic Protein (BMP) Response Element (BRE) (AID 2282933); details: HepG2 BMP response element reporter, Attagene transcription factor profiling; actives raise or lower the signal
Procedure, shortened: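 A HepG2 multiplex reporter system measured inducible reporter mRNA 24 h post-dosing. Detection: RT-PCR, 6-FAM primer extension, HpaI digestion, capillary electrophoresis. Activity fitted bidirectionally relative to DMSO.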

Measured: AC50

COC(=O)CC(C)CCC=C(C)C (configuration not stated)
not listed: [19] | [20]
inactive: all other assays above

CC(C)c1cc(C(C)C)cc(C(C)C)c1
active: [3] 182 µM | [19] 25.9 µM | [6] 125 µM | [7] 180 µM | [8] 59.5 µM | [14] 168 µM | [15] 169 µM | [16] 160 µM | [18] 178 µM
inactive: [1] | [2] | [5] | [20] | [9] | [11] | [12] | [13] | [17]

O=C(O)CCC(=O)O
not listed: [4] | [5]
inactive: all other assays above

CC(=O)/C=C/C1C(C)=CCCC1(C)C (configuration not stated)
active: [14] 44.7 µM
not listed: [4] | [8] | [9] | [19]
inactive: all other assays above

C=CCOC(=O)c1ccc(C(=O)OCC=C)c(C(=O)OCC=C)c1
active: [14] 22.8 µM
not listed: [4] | [10] | [13]
inactive: all other assays above

C=CCNCC=C
not listed: [4] | [14] | [16]
inactive: all other assays above

CCCCCCCCCC(C)=O
not listed: [4]
inactive: all other assays above

CC1CCC(=O)C1=O (configuration not stated)
not listed: [4] | [7] | [16]
inactive: all other assays above

CC(C)(O)Cc1ccccc1
not listed: [4] | [14]
inactive: all other assays above

CC(=O)CCC=C(C)C
not listed: [4] | [18]
inactive: all other assays above

CCCCCCCCCCCC(=O)OCC
not listed: [4] | [10]
inactive: all other assays above

C=C(C)C(=O)OCC(O)COc1ccc(C(C)(C)c2ccc(OCC(O)COC(=O)C(=C)C)cc2)cc1 (configuration not stated)
active: [6] 63.7 µM | [20] 24.8 µM | [12] 39.8 µM | [15] 100 µM | [18] 166 µM
not listed: [5] | [19]
inactive: all other assays above

CCCSSCCC
not listed: [12] | [19] | [20]
inactive: all other assays above

COc1nccnc1CC(C)C
not listed: [7] | [19]
inactive: all other assays above

CCC(=O)C1CC(C(C)C)CC=C1C (configuration not stated)
not listed: [4] | [5]
inactive: all other assays above

CC1C(C)(C)C2=C(C(=O)CCC2)C1(C)C (configuration not stated)
active: [14] 26.6 µM
not listed: [7] | [13] | [19]
inactive: all other assays above
